Hit rate of the full screen: of about 48,000 compounds, about 13,000 (27%) showed an effect of 50% or more. The list shows a part of the results.

The test relates to Wolbachia pipientis. The experiment in a line: Anti-Wolbachia Cell-Based Screen. The class given is functional. Details: scale not given: in the data most compounds retested in dose-response had high values. The note with it: 5 µM.
For `COC(=O)[C@H]1CN(C(=O)NC(C)C)CCN1C(=O)c1cccs1`, the “Percent Effect” value is recorded as 13.93%.

Take `CCCS(=O)(=O)N1CCC2(CC1)CCn1c(-c3cnn(C)c3)cnc12.O=C(O)C(F)(F)F`: the “Percent Effect” value is -1.785%.

Turning to `Cc1cc(C)cc(C(=O)NCc2ncnn2C)c1`, the “Percent Effect” value was -13.46%.

On to `O=C1CO[C@H]2CN(Cc3ccc(C(F)(F)F)cc3)C[C@H]2N1`, for which the “Percent Effect” value is listed as -16.85%.

In the case of `Cn1ccnc1C1CCN(C(=O)COCC(F)(F)C(F)F)CC1`, the “Percent Effect” value is reported as -2.138%.

`COc1ccc(-c2cccc3c2OC(CN)C3)cc1F` (stereo not given): the “Percent Effect” value is reported as -8.297%.

As for `Cl.Cn1cnc2c(-c3ccccc3)nc(C3CCNCC3)cc21`, the “Percent Effect” value is -35.46%.

As for `O=C(NC1CC1)NC(c1cc(F)ccc1F)C1CC1` (stereo not given), the “Percent Effect” value is on record as -0.2014%.

With `Cn1c(-c2cccs2)nn(CCNS(=O)(=O)c2ccccc2Cl)c1=O`, the “Percent Effect” value stood at 11.66%.

For the molecule `Cc1cccc(NC(=O)N2CCCn3cnc(CN4CCCC4)c3C2)c1.O=C(O)C(F)(F)F`, the “Percent Effect” value is given as -10.04%.

For `OCCN(Cc1ccccc1)Cc1nc(-c2ccc3c(c2)OCO3)no1`, the “Percent Effect” value is given as 99.41%.

As to `CN1C(=O)C(C)(C)COc2ccc(NS(=O)(=O)Cc3ccccc3)cc21`, the “Percent Effect” value was 99.35%.

Take `O=C(NCCc1csc(N2CCCC2)n1)N(C1CCCC1)C1CC1`: the “Percent Effect” value was -4.119%.

For the molecule `Cc1nn(C)c(C)c1CCC(=O)N1CC(c2cccnc2)C1`, the “Percent Effect” value stood at 23.02%.

For `Cc1noc(C(C)C)c1C(=O)NCCC(=O)N1CCCCC1`, the “Percent Effect” value was 90.26%.

Regarding `Cc1nc(C)c(C(=O)N2Cc3ccccc3OCC2CN(C)C)o1.Cl.Cl` (stereo not given), the “Percent Effect” value is reported as 85.27%.

In the case of `COCCn1cc2c(n1)C(CNS(C)(=O)=O)OCC2` (stereo not given), the “Percent Effect” value was determined as 95.37%.

As to `CCCn1nc(C)c(CN2CC3(CCOC3)CCC2=O)c1C` (stereo not given), the “Percent Effect” value is given as -15.65%.

On to `CC(C)c1nccn1C1CCCN(C(=O)c2ccc(=O)n(C)n2)C1` (stereo not given), for which the “Percent Effect” value was determined as 4.106%.

Take `COc1ccc(F)cc1NC(=O)NCC1(CN2CCOCC2)CC1`: the “Percent Effect” value is on record as 21.38%.

As to `COCCn1cc(NC(=O)C(C)CCc2ccccc2F)ccc1=O` (stereo not given), the “Percent Effect” value is given as -6.604%.

For the molecule `Cc1cnn(CCNCC(O)COc2c(C)ccc(C)c2C)c1` (stereo not given), the “Percent Effect” value was -3.427%.

On to `O=C(O)c1ccccc1-c1ccc(CN2CC(O)C2)cc1`, for which the “Percent Effect” value worked out at 128.6%.

As to `CCCc1nnnn1CC(=O)NCc1cccc(C)c1`, the “Percent Effect” value amounted to 98.23%.

On to `Cc1ccc(C(=O)NCC2CCCCO2)c(=O)[nH]1` (stereo not given), for which the “Percent Effect” value is given as 8.158%.

Consider `COc1ccc2nc(C)c(C(=O)NCCN3CCS(=O)(=O)CC3)cc2c1`, for which the “Percent Effect” value was 7.609%.

In the case of `NC(=O)c1ccc(C(=O)N(Cc2ccc(O)cc2)CC2CC2)cc1`, the “Percent Effect” value was -2.707%.

As to `Cc1cc(CNC(=O)CCCN2CCCCC2)n(C)n1`, the “Percent Effect” value turned out to be -11.62%.

As for `CC(C)C1=NOC2(CCN(Cc3c[nH]c4ccccc34)CC2)C1`, the “Percent Effect” value was found to be 126.9%.

On to `CCS(=O)(=O)N1CCC[C@]2(C(=O)N(C)C)CN(c3ncccn3)C[C@@H]2C1.O=C(O)C(F)(F)F`, for which the “Percent Effect” value is reported as -12.08%.

As to `CCc1c(O)nc(SC(C)CC)n(-c2ccccc2)c1=O` (stereo not given), the “Percent Effect” value is given as -9.121%.

As for `CCN(C)c1ncnc2c1CCN(c1ccc(C)nn1)CC2`, the “Percent Effect” value stood at 88.89%.

As for `COc1ccc(CN2CCCN(c3cc(C(N)=O)ccn3)CC2)cc1`, the “Percent Effect” value was 15.11%.

For the molecule `Cc1nn(C)c(C)c1CCNC(C)c1ccc(-n2ccnc2C)cc1` (stereo not given), the “Percent Effect” value worked out at -1.532%.

Regarding `Cc1ccc(-c2ccc(C3CNCCO3)nc2)cc1.Cl` (stereo not given), the “Percent Effect” value came out at 114.4%.

Consider `C[C@@H]1CN(S(=O)(=O)N2CCOCC2)C[C@@]1(O)C1CC1`, for which the “Percent Effect” value is 13.89%.

As for `Cc1cccc(N(C)S(=O)(=O)c2cc(C(=O)O)cs2)c1C`, the “Percent Effect” value is listed as -9.49%.

Take `COc1ccc2c(c1)nc1n2[C@@H](CNCc2nccs2)COC1`: the “Percent Effect” value was 4.423%.

`CC(=O)N[C@@H]1CN(S(=O)(=O)Cc2ccccc2)C[C@H]1C(C)C`: the “Percent Effect” value is given as 4.897%.

Regarding `COc1ccccc1OC1(C(=O)O)CCN(c2ncnc(C)c2C)CC1`, the “Percent Effect” value is listed as -46.26%.

On to `CC(=O)N1CC(C)CN(C(=O)c2cccnc2C)c2ccccc21` (stereo not given), for which the “Percent Effect” value was 91.16%.

Consider `CCN(C)C(=O)c1cccc(S(=O)(=O)NCCc2nc(C)cc(=O)[nH]2)c1`, for which the “Percent Effect” value is listed as -0.1797%.

With `N#Cc1ccc(N2CCC3(CCCN(c4ccccn4)C3)C2)nc1.O=C(O)C(F)(F)F` (stereo not given), the “Percent Effect” value was -3.068%.

As to `Cc1cnccc1N1CCCN(C(=O)CCn2ccnc2C)CC1`, the “Percent Effect” value came out at -14.43%.

For the molecule `CCS(=O)(=O)N1CCc2ccc(NC(=O)NC(C)(C)C)cc21`, the “Percent Effect” value is 107.2%.

Turning to `CC(C)(O)CCc1cccc(C(=O)N2CCC[C@H]2CN2CCCC2)c1`, the “Percent Effect” value was found to be 96.29%.

In the case of `Cc1cc2n(n1)CC(CNCc1ccc(-n3cccn3)nc1)CN2` (stereo not given), the “Percent Effect” value is -3.824%.

As to `O=C(O)C(F)(F)F.O=C(O)C(F)(F)F.c1csc(CN2CCO[C@@H]3CN(C4CCOCC4)C[C@@H]3C2)c1`, the “Percent Effect” value is given as -1.995%.

Turning to `CC(C)C(=O)N1CCC2(CC1)NC(=O)[C@H]1CN(Cc3cccnc3)C[C@H]12`, the “Percent Effect” value was -21.16%.

Take `Cc1ncc(CN2CCCC2)c2cc(C(=O)c3ccc(Br)cc3)oc12.Cl`: the “Percent Effect” value was determined as 139.8%.

For the molecule `Cc1ccc(CNC(=O)Nc2nncs2)cn1`, the “Percent Effect” value is on record as 108.3%.

`CS(=O)(=O)NC1CCN(C(=O)c2ccc(Br)o2)C1` (stereo not given): the “Percent Effect” value is given as -2.031%.

Take `O=C(N1CCCC(n2cncn2)C1)C1(c2ccccc2F)CCCC1` (stereo not given): the “Percent Effect” value is 104.1%.

On to `O=C(NCCOc1ncc(Cl)cc1Cl)NCc1ccncc1`, for which the “Percent Effect” value is -21.42%.

With `Cc1nn(C)c(Cl)c1CNCc1ccc(OCC(N)=O)cc1`, the “Percent Effect” value was 6.399%.

For the molecule `COCCN1CCC(C(=O)N(C)Cc2cccc(Cl)c2)C1` (stereo not given), the “Percent Effect” value worked out at -62.62%.

`Cc1cnn(CCNC(C)C(=O)Nc2ccc(Cl)cn2)c1` (stereo not given): the “Percent Effect” value was -21.66%.

In the case of `O=C(NC1CCN(c2ncccn2)CC1)c1cc2c(cc1O)CCCC2`, the “Percent Effect” value was 1.017%.

For the molecule `COc1ccc(-n2ccc(C(=O)NCCN3CCCCC3C)n2)cc1` (stereo not given), the “Percent Effect” value was -3.568%.

In the case of `O=C(c1cccnc1-n1cccn1)N1CCN(CC2CC2)CC1`, the “Percent Effect” value came to -16.04%.

Regarding `CCOCC1CN(Cc2ccoc2)Cc2ncn(CC3CC3)c21` (stereo not given), the “Percent Effect” value is reported as -9.148%.

For `CCN(CC)c1ccc2ccc(C(=O)N(C)C)cn12`, the “Percent Effect” value is on record as -16.77%.

As to `CNC(=O)[C@@H]1C[C@H]2CN(Cc3ccc(C)s3)C[C@H]2N1C(C)=O.O=C(O)C(F)(F)F.O=C(O)C(F)(F)F`, the “Percent Effect” value was determined as 111.1%.

With `O=C(NCCCO)c1cnc(-c2ccccc2)nc1O`, the “Percent Effect” value is reported as -7.002%.

For `COc1ccccc1CCNC(=O)N1CCCC(c2nncn2C)C1` (stereo not given), the “Percent Effect” value came to 0.4535%.

For the origin of these results see ChEMBL document CHEMBL3988442, “University of Dundee, Small-Polar-MMV Screening Library” (2021).
